Assay outcomes from PubChem BioAssay.
Pf growth 48h: inhibits P. falciparum growth in the first generation, 48 h | P. falciparum luciferase growth in erythrocytes, 48 h | Potency, µM (titrated, usually from 28.7 µM), without a hit: at the top dose activity change, negative = inhibition, most hits filed as inhibitors | hit rate 5.9% among 310,000; note: potency is the fitted concentration of half-maximal effect; % is set by controls: 0 for no effect and ±100 for the full control effect
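Read-out is firefly luciferase luminescence from an integrated reporter in P. falciparum, so falling signal marks reduced parasite growth. Infected erythrocytes were at 2% hematocrit and 0.1% parasitemia (final) in Albumax-supplemented RPMI 1640.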
NS1 function inh: blocks influenza NS1 protein function; hit rate 0.4% among 270,000; Potency, µM (highest dose often 46.1 µM), for inactives: top-dose activity, positive = more growth; AID 2326; calls by dose curve; note: potency is the fitted concentration of half-maximal effect; actives are rising curves; nearly all actives have a fitted effect of over 50% in size
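In this qHTS, NS1 from influenza A is expressed in budding yeast, where it slows growth. Cells are switched from glucose to 2% galactose medium (pH 6.0, -URA), treated with compound, and growth recovery is read at OD600.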
Sm TGR block: blocks Schistosoma mansoni thioredoxin glutathione reductase; Q962Y6; purified TGR, DTNB reduction, TNB absorbance 405 nm; Potency, µM (doses to about 114 µM), for the others: at the highest dose activity change, negative = inhibition, hits mostly inhibitors; hit rate 3% among 360,000; AID 485364; note: potency is the fitted concentration of half-maximal effect; % is set by controls: 0 for no effect and ±100 for the full control effect; nearly all actives have a fitted effect of over 60% in size
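TGR 20 nM + NADPH 100 uM (dispensed conc.), cpd preinc 15 min RT; start with NADPH (500 uM addition) then DTNB (15 mM addition). Kinetic TNB absorbance, 405 nm filter. Four-parameter Hill fit across titration.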
Shiga toxin inh: Shiga toxin inhibition; inhibition, % at 38.7 µM; Vero cells, Shiga toxin protein synthesis inhibition reporter; hit rate 9.2% among 290,000; in the data active = inhibition mostly above about 28%, no sharp cut-off; inactive = mostly below about 43%; note: 0% is about no effect
Cycloheximide cs: affects cycloheximide protein synthesis inhibition readout, counter-screen; cell reporter, cycloheximide protein synthesis inhibition counterscreen; max response, %; hit rate 12% among 300,000; AID 2314; in the data active = max response mostly above about 13%, no sharp cut-off; inactive = mostly below about 14%; note: read at 38.3 µM for the half of the compounds with a filed dose; 0% is about no effect
Pf growth 96h: inhibits malaria parasite growth, 96 h. P. falciparum luciferase reporter growth, 96 h. Potency, µM (doses to about 28.7 µM), without a hit: top-dose activity change, negative = inhibition, actives largely listed as inhibitors. hit rate 6.9% among 320,000. AID 504834; note: potency is the fitted concentration of half-maximal effect; % is set by controls: 0 for no effect and ±100 for the full control effect
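Luminescence readout: decreased luciferase signal marks inhibited growth of reporter-expressing P. falciparum in infected red cells (2% hematocrit, 0.05% parasitemia final), exposed to compound two generations (96 h, 37 C, 5% CO2).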
* hit, by the source's call; ? = inconclusive; nt = no result given; [ ] = dose if it differs, or a comment. Shown are actives, neighbours in structure and some others; about 21% of the full set was active somewhere. Unless noted, calls come from the whole dose curve; as a rule, active = well fitted curve in the direction sought with a large enough effect; inconclusive = small, poorly fitted or top-dose-only effect, or another doubt; inactive = no such curve, though single readings can be large; an effect the other way counts as inactive or inconclusive.

SMILES | Pf growth 48h | NS1 function inh | Sm TGR block | Shiga toxin inh | Cycloheximide cs | Pf growth 96h
CCNC(=S)Nc1ccc(OCc2nc3ccccc3s2)cc1 | 94% | 7% | -1% | nt | 33* | 56%
Cc1ccc(NC(=O)c2cc(-c3cc(Cl)ccc3O)n[nH]2)cc1C | 1.9µM* | 4% | 8% | -6 | -5 | 1.7µM*
COC(=O)CC1C(=O)NCCN1C(=O)c1ccc2oc(C(C)C)nc2c1 (stereo not drawn) | 7% | -5% | -12% | 15 | 9 | 15µM*
Nc1c(-c2nc(-c3ccccc3Cl)no2)nnn1-c1ccccc1C(F)(F)F | nt | nt | 25% | nt | nt | nt
COc1ccc(NC(=O)/C=C/c2cccc(Br)c2)cn1 | 18% | -67% | -14% | 55* | 27* | ?
O=C(CN1CCCC1)Nc1ccc(OCc2ccccc2)cc1 | 7% | 2% | -21% | 27 | 27* | 6%
CCOC(=O)c1cc(NC(=O)Nc2ccc(Br)cc2)c(C)nc1C | ? | nt | 5% | 13 | -7 | -10%
COc1ccc(Cl)cc1NC(=S)NN1CCOCC1 | 27% | 0% | 35µM* | -10 | 5 | 13%
CCCSCCCNC(=O)C1CCN(c2nn3cc(-c4ccc(F)cc4)nc3s2)CC1 | nt | nt | 1% | nt | nt | nt
Cc1nnc2sc(SCc3ccccc3)nn2c1=O | 10µM* | 1% | -9% | -13 | -1 | ?
O=C(NCCN1CCN(c2ccccc2)CC1)Nc1cccc(Cl)c1 | 21% | -9% | -17% | nt | 1 | 5%
CCN(CC)CCSc1nnc2c3cc(F)ccc3n(Cc3ccccc3)c2n1 | nt | 1% | 0% | -6 | -4 | 5%
COc1ccc(-c2nc(SCC(=O)NC3CCCC3)c(-c3ccccc3)[nH]2)cc1OC | nt | nt | 0% | nt | nt | nt
CC(O)C(C(=O)OCc1ccc([N+](=O)[O-])cc1)N1C(=O)c2ccccc2C1=O (stereo not drawn) | 3% | nt | 4% | 24 | 0 | 9%
CCOc1cccc(C(=O)NC(=S)Nc2cccc(NC(=O)c3ccccc3Cl)c2)c1 | -4% | 17% | -23% | 24 | 14* | ?
COc1cc(NC(=S)Nc2cccc(Cl)c2Cl)c(OC)cc1Cl | ? | 14% | 0% | -24 | -2 | 2.9µM*
CC1CCCC(NC(=O)COC(=O)c2cc(S(=O)(=O)N3CCCCC3)ccc2N2CCOCC2)C1C (stereo not drawn) | nt | 14% | -2% | -12 | -3 | 5.2µM*
CC(C)(C)c1ccc(/C=C/C(=O)N2CCCCC2)cc1 | -33% | -33% | -8% | 81* | 51* | ?
O=C(COC(=O)c1ccc(N2CCOCC2)c([N+](=O)[O-])c1)Nc1ccc2c(c1)OCO2 | 12% | 24% | -8% | 19 | -5 | 24%
CCN(CC)S(=O)(=O)c1cccc(-c2nnc(SCC(=O)c3ccc(Cl)s3)n2C)c1 | 13µM* | -3% | 0% | -3 | 2 | 58%
CC(=O)c1cccc(S(=O)(=O)Nc2cc(C(F)(F)F)ccc2N2CCOCC2)c1 | ? | nt | -13% | nt | nt | ?
Cc1cc(C)c2c(=O)cc(C(=O)Nc3sc4c(c3C(=O)NCc3cccnc3)CCCC4)oc2c1 | nt | nt | 5% | nt | nt | nt
CCOC(=O)c1c(CN2CCCCC2)n(C)c2ccc(OC)c(S(=O)(=O)c3ccccc3)c12 | 10µM* | -15% | -15% | -15 | 3 | 7.4µM*
N#Cc1nc(-c2ccc(F)cc2)oc1NCc1ccco1 | 7% | -2% | 13% | 86* | 13* | 29%
CSCC[C@H](NC(=O)[C@H](CC(C)C)N1CCC(NC(=O)[C@@H](NC(=O)[C@H](Cc2ccccc2)NC(=O)[C@H](CO)NC(=O)[C@H](CC(=O)O)NC(=O)[C@@H](N)CCCCN)C(C)C)C1=O)C(N)=O (stereo partly drawn) | nt | nt | nt | -4 | -10 | nt
SMILES | Pf growth 48h | NS1 function inh | Sm TGR block | Shiga toxin inh | Cycloheximide cs | Pf growth 96h
CCOC(=O)c1c(C)[nH]c(C(=O)OCC(=O)NC2(C#N)CCCCC2)c1C | ? | nt | -13% | nt | nt | ?
CCOc1cccc(C(=O)NC(=S)Nc2cccnc2)c1 | 39% | 26% | 45µM* | 80* | 38* | 2.6µM*
Cc1ccc(S(=O)(=O)CCC(=O)Nc2ccc(S(=O)(=O)N(C)C)cc2)cc1 | -30% | nt | ? | -5 | 2 | ?
CC(C)(C)c1csc(NC(=O)c2ccncc2)n1 | -5% | nt | 4% | 19 | 14 | 36%
CCOc1cccc(/C=N/NC(=O)c2ccc3c(c2)OCCO3)c1O | ? | 12% | -8% | 82* | 29* | ?
O=C(NC(N1CCCC1)C(Cl)(Cl)Cl)c1ccccc1 (stereo not drawn) | 1% | 3% | 3.5µM* | 15 | 3 | -7%
COc1ccccc1/C=C1\C(=O)NC(=S)N(c2ccccc2)C1=O | 3% | 8% | 8.9µM* | 9 | 3 | 17%
COc1ccc2sc(-c3ccc(N(C)C)cc3)c(-c3cnc(OC)nc3)c2c1 | ? | nt | 5% | nt | nt | ?
CN1C(=S)N(c2ccccc2)C(=O)/C1=C/c1ccco1 | 13% | 3% | ? | 25 | 8 | -11%
C/C(CC(=O)Nc1ccc(OCc2ccccc2)cc1)=N\NC(=O)C(=O)Nc1cccc(C)c1 | 1% | 15% | -1% | -2 | 28* | ?
CC1(C)CC(=O)C2=C(C1)OC(N)=C(C#N)C2c1ccccc1 (stereo not drawn) | -6% | -6% | 0% | -18 | -6 | ?
Cc1cc(C(=O)Nc2ccc(C(C)C)cc2)c2c(C)nn(-c3ccccc3)c2n1 | nt | nt | 3% | nt | nt | nt
CCOc1cccc2cc(C(=O)Nc3nccs3)c(=O)oc12 | 58% | -11% | -1% | 11 | -1 | 89%
COc1ccccc1Cc1nc2ccccc2nc1SCC(=O)Nc1cc(Cl)ccc1OC | nt | nt | 0% | nt | nt | nt
COc1ccnc(Oc2ccccc2)c1C(=O)N/C=N/OCc1ccccc1 | 8% | 0% | 7% | 15 | -3 | -2%
O=C1c2ccc3c4c(ccc(c24)C(=O)N1c1cccc(O)c1)C(=O)N(c1cccc(O)c1)C3=O | 1.9µM* | 4% | -11% | 3 | -4 | 1µM*
Cc1cccc(/C=N/NC(=O)Cc2ccc(Cl)cc2)c1O | ? | 1% | 90% | -7 | -2 | 98%
COc1ccc(NC(=O)CCS(=O)(=O)c2nc(-c3cccs3)cc(C(F)(F)F)n2)cc1OC | nt | nt | 40µM* | nt | nt | nt
CCN(CC)c1ccc2cc(-c3nnc(-c4cccc(Cl)c4)o3)c(=O)oc2c1 | nt | nt | 3% | nt | nt | nt
Cn1nnc2c[n+](CC(=O)c3ccc4ccccc4c3)cc(Br)c21 | 12µM* | -4% | ? | 29 | 15* | ?
O=C1C=C(N2CCCCCC2)C(=O)N1c1ccc(Cl)cc1 | 110% | -1% | 8% | 176* | 62* | 181%
COc1ccc(Nc2cc(Cl)nc(N)n2)cc1 | 73% | nt | 2% | 36 | 29* | 6%
Nc1cccc(Nc2ccccc2)c1 | 23% | 11% | 40µM* | 5 | 6 | ?
COC(=O)Cc1cc(=O)[nH]c(/N=C(\N)Nc2cccc(C)c2)n1 | 19% | 6% | 12% | -42 | -3 | 12µM*
CC1(C)CC(=O)C2=C(C1)OC(N)=C(C#N)C2c1ccc2c(c1)OCO2 (stereo not drawn) | -15% | -13% | 0% | -2 | -1 | ?
